# Neddylation inh = cullin neddylation inhibition; calls only at 25 µM; TR-FRET cullin neddylation, biochemical; AID 651699; P61081+Q13564; hit rate 0.58% among 360,000; in the data active = inhibition above about 36%
# MBD2 DNA inh = inhibitors of human MBD2 binding to methylated oligonucleotide. Q9UBB5. TR-FRET. inhibition, % at 4.4 µM. hit rate 0.31% among 370,000. AID 686964; in the data active = inhibition above about 13%
# UHRF1 MBD2 ctr = blocks human UHRF1 binding to methylated DNA; Q96T88; UHRF1 binding to methylated oligo, TR-FRET; inhibition, % at 4.4 µM; hit rate 0.75% among 370,000; AID 687016;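 also: UHRF1 SRA domain binding a hemimethylated CpG hairpin DNA probe; 0% = median of test compound wells and 100% = reference inhibitor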
# KLK7 zymogen act = activators of human kallikrein-7 zymogen; P49862; purified proKLK7, EDANS-DABCYL substrate fluorescence; 100% is mature enzyme control, 0% vehicle; activation, % at 7 µM; hit rate 0.9% among 370,000; AID 652039;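 active = activation above the mean of all tested compounds plus 3 SD, computed per campaign excluding outliers beyond control limits, cut at about 13% in these data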
# Rin1 Abl inh = inhibitors of human Rin1-Abl protein interaction. TR-FRET Rin1/Abl binding, biochemical. AID 588664. hit rate 0.4% among 360,000. inhibition, % at 7.35 µM. P00519+Q13671; in the data active = inhibition above about 5%, passing the limit was not always enough
# LEDGF integ inh = blocks HIV-1 LEDGF/p75-dependent DNA integration; TR-FRET IN-LEDGF/p75 DNA integration, Eu/Cy5; inhibition, % at 3.7 µM; hit rate 0.64% among 370,000;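 active = inhibition above the screen-wide mean plus 3 SD, cut at about 13% in these data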;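 also: signal is the Cy5 over europium emission ratio at 671 and 618 nm; 0% = plate median of compound wells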
# UHRF1 DNA bind = UHRF1 methyl-oligo binding inhibition as MBD2 counter-screen | shares compounds with MBD2 DNA inh | UHRF1 binding to methylated oligonucleotide, TR-FRET | inhibition, % at 4.4 µM | hit rate 25% among 1,000 | AID 720530;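 also: UHRF1 SRA domain binding a labeled hemimethylated CpG hairpin DNA; 0% = vehicle only and 100% = reference inhibitor with vehicle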
# MBD2 confirm = MBD2-DBD methyl-DNA binding inhibition, TR-FRET confirmation; shares compounds with MBD2 DNA inh; TR-FRET MBD2-DBD binding to methylated oligonucleotide; inhibition, % at 4.4 µM; hit rate 26% among 1,000; AID 720531; in the data active = inhibition above about 14%
# IN multimer up = HIV-1 integrase multimerization activation, counter-screen | shares compounds with LEDGF integ inh | TR-FRET HIV-1 integrase multimerization, biochemical | activation, % at 7.7 µM | hit rate 17% among 2,000; in the data active = activation above about 8.9%
# TR-FRET interf = TR-FRET optical interference, LEDGF/p75 integration counter-screen; shares compounds with LEDGF integ inh; TR-FRET optical interference counterscreen, HIV-1 IN multimerization; inhibition, % at 7.7 µM; 2,000 tested, under 10 active; AID 1053135;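 active = inhibition above the mean over all tested compounds plus 3 SD, which no compound reached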;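 also: 0% = integrase with antibodies and DMSO and 100% = antibodies without integrase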
# IN-LEDGF confirm = LEDGF/p75-dependent HIV-1 integration inhibition, confirmation; inhibition, % at 3.7 µM; AID 1053136; TR-FRET LEDGF/p75-dependent HIV-1 integration, biochemical; shares compounds with LEDGF integ inh; hit rate 36% among 2,000; in the data active = inhibition above about 14%
# * = called active by the depositor; i = inactive; · = no result shown; + = active, no number. Only some compounds are listed: those with a hit (about 3.1% of all), similar ones and a draw of the others. Rule as the data show it, unless noted: active = inhibition above about 21%; inactive = the rest.
SMILES,Neddylation inh,MBD2 DNA inh,UHRF1 MBD2 ctr,KLK7 zymogen act,Rin1 Abl inh,LEDGF integ inh,UHRF1 DNA bind,MBD2 confirm,IN multimer up,TR-FRET interf,IN-LEDGF confirm
COc1cccc2c(=O)n(CC(=O)Nc3cccc(F)c3)ccc12,i,3,0,3,-2,0,·,·,·,·,·
CC1=C(C)CC(C(=O)NCc2ccccc2F)C(C(=O)O)C1 (configuration not stated),i,0,0,-1,-1,2,·,·,·,·,·
CC(=O)Nc1ccc2nc(C)n(Cc3ccc(Cl)cc3)c(=O)c2c1,i,15*,23*,0,2,2,6,2,·,·,·
c1ccc(N2CCN(c3nc(NCc4ccco4)c4ccccc4n3)CC2)cc1,i,1,-1,-4,-1,0,·,·,·,·,·
O=C(C[C@H]1C/C=C\CCC(=O)OC[C@H]2CCCN2C1=O)NCCO,i,-5,0,0,3,-1,·,·,·,·,·
C=C(C)C(=O)Oc1ccc(N=Nc2ccc(C)cc2)ccc1=O,i,38*,62*,0,7,18*,66*,43*,31*,-157,26*
CCOC(=O)[C@]12CCCC3=C1N(CCC3)C(=O)[C@@H](CC(=O)NCc1ccc(OC)c(OC)c1)C2,·,3,3,0,·,4,·,·,·,·,·
O=C(CC1C(=O)NCCN1Cc1c(F)cccc1Cl)NCCCn1cccn1 (configuration not stated),i,-2,5,0,2,-9,·,·,·,·,·
NC(=S)NN=Cc1nccc2ccccc12,i,-8,-18,-1,-2,1,·,·,·,·,·
O=C(Cc1nnc(NC(=O)c2ccccc2)s1)N/N=C/c1ccco1,i,19*,27*,1,0,36*,9,2,1,-5,3
CCCC(C)NC(=O)c1ccc2[nH]c3c(c2c1)CC(C)CC3 (configuration not stated),i,1,1,9,0,-1,·,·,·,·,·
O=C(COC(=O)/C=C/c1ccco1)Nc1ncc(C(F)(F)F)cc1Cl,i,14*,55*,0,1,31*,27*,9,4,-20,14*
Cc1ccc(C)n1C(CC(=O)O)c1ccc(C#N)cc1 (configuration not stated),i,27*,95*,1,5,47*,11,5,2,-6,13
c1coc(-c2nnc(-c3ccco3)nn2)c1,i,33*,77*,1,2,61*,77*,35*,11*,-58,86*
C=CC[C@@H](CC(=O)N(CCO)Cc1ccccc1)C(=O)N[C@@H](C)COC(=O)[C@@H](CC=C)Cc1ccc(F)cc1,i,-7,-2,0,2,-1,·,·,·,·,·
CCCCCCN1CCN(C2CN(Cc3cn(Cc4ccc(C)cc4)nn3)S(=O)(=O)C2)CC1 (configuration not stated),i,4,12,0,·,4,·,·,·,·,·
COC(=O)C1CN(CCO)CCS(=O)(=O)N1Cc1cn(Cc2ccccc2Br)nn1 (configuration not stated),·,1,-1,0,·,3,·,·,·,·,·
NC(=S)NN=Cc1ccc(-c2ccc(S(=O)(=O)Nc3ncccn3)cc2)o1,i,15*,47*,1,2,15*,29*,9,7,-35,34*
O=C(/C=C/c1ccco1)N(c1ccccn1)c1ccccn1,i,23*,52*,1,0,22*,57*,28*,8,-40,46*
Cc1ccc(/C=C2/C(=O)c3ccc(C(=O)O)cc3C2=O)o1,i,22*,78*,0,4,69*,40*,2,25*,-88,58*
O=C1CCCC2=C1C(c1ccco1)Nc1ccc3ccccc3c12 (configuration not stated),+,22*,50*,1,0,33*,48*,21*,4,-19,53*
O=S(=O)(O)c1cc(O)c2cc(Nc3ccccc3)ccc2c1,+,26*,33*,-40,-2,16*,31*,14*,41*,-145,44*
O=Cc1ccc2oc3nc4n(c(=O)c3c(=O)c2c1)CCCS4,i,18*,16,-1,-1,20*,38*,36*,17*,-63,32*
Fc1cccc(F)c1/C=N/NC(=S)Nc1cccnc1,i,-2,3,0,3,-1,·,·,·,·,·
c1ccc2c(c1)nc(-c1ccncc1)n2CCNc1nc(CN2CCCCC2)cs1,i,3,5,0,0,2,·,·,·,·,·
SMILES,Neddylation inh,MBD2 DNA inh,UHRF1 MBD2 ctr,KLK7 zymogen act,Rin1 Abl inh,LEDGF integ inh,UHRF1 DNA bind,MBD2 confirm,IN multimer up,TR-FRET interf,IN-LEDGF confirm
Cc1ccc(NC(=O)CSc2nc(C)cc(=O)[nH]2)c(C)c1,·,1,0,0,·,0,·,·,·,·,·
CCC1=NN2C(=N)/C(=C\c3ccc(SCc4ccco4)o3)C(=O)N=C2S1,i,20*,56*,0,-1,50*,20,4,5,-25,27*
CC(=O)N1CC=C2C(C#N)=C(N)C(C#N)(C#N)C(CCc3ccccc3)C2C1 (configuration not stated),i,-8,4,12,0,-1,·,·,·,·,·
Cc1c(C=O)c(C=O)c(C)n1Cc1ccccc1,i,16*,31*,1,-2,22*,4,4,-2,11,12
CN(C)c1ccc(O)c2c1CC1CC3[C@@H](N(C)C)C(=O)C(C(N)=O)=C(O)[C@]3(O)C(=O)C1=C2O (some centres not stated),i,35*,80*,1,16*,77*,36*,15*,51*,-182,48*
CCCC(=O)OC12CCCN(C1)/C(=C/c1ccc(OC)cc1)C2 (configuration not stated),·,0,-2,0,·,0,·,·,·,·,·
Nc1ncc(C(=O)O)c(-c2ccccc2)n1,i,37*,2,0,-1,-1,6,2,·,·,·
O=c1nc2c(O)cccn2c2c1c(=O)[nH]c1ccccc12,i,23*,43*,-1,-7,13,25*,26*,·,·,·
